Measured values from PubChem BioAssay AID1159580 (chemical genetic matrix, 2015).
Where “and” joins values, the source holds several entries; their conditions need not be identical. Equal entries are not always repeated. Out of some 5,500 compounds screened, about 2,000 (36%) were called active. Not shown: some 18% with an inconclusive outcome. No stated cut-off is given here; in the data, active means normalized growth mostly below about 0.91 (no sharp cut-off); inconclusive means no clear call, values can overlap the other calls; inactive means mostly above about 0.92. This is one part of the list.

Experiment: chemical genetic growth profiling, strain panel (AID 1159580);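 further: tested at 20 µM; growth read once vehicle control cultures reached saturation at 30 °C; 1 = growth at the plate median or of vehicle wells; lower values mean less growth of the strain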
Conditions: S. cerevisiae deletion strains, growth OD

Measured: normalized growth

CCC(/C=C/[C@@H](C)[C@H]1CCC2C3CC=C4C[C@@H](O)CC[C@]4(C)C3CC[C@@]21C)C(C)C (some centres undefined)
inactive: locus YAL013W, strain DEP1, active compounds read low 0.999 | locus YAL021C, strain ccr4, active compounds read low 1.02 | locus YAL026C, strain drs2, active compounds read low 0.935 | locus YAL030W, strain snc1, active compounds read low 0.99 | locus YBL061C, strain skt5, active compounds read low 0.997 | locus YBR009C, strain hhf1, active compounds read low 0.972 | locus YBR021W, strain FUR4, active compounds read low 1.04 | locus YBR023C, strain chs3, active compounds read low 0.988 | locus YBR171W, strain sec66, active compounds read low 0.985 | locus YBR229C, strain ROT2, active compounds read low 0.993 | locus YBR231C, strain swc5, active compounds read low 0.988 | locus YBR279W, strain paf1, active compounds read low 0.994 | locus YCL011C, strain gbp2, active compounds read low 0.968 | locus YCL016C, strain dcc1, active compounds read low 1 | locus YCL029C, strain bik1, active compounds read low 1 | locus YCL061C, strain MRC1, active compounds read low 1.01 | locus YCL069W, strain vba3, active compounds read low 0.99 | locus YCR088W, strain abp1, active compounds read low 0.994 | locus YDL005C, strain med2, active compounds read low 0.983 | locus YDL035C, strain GPR1, active compounds read low 1.02 | locus YDL040C, strain nat1, active compounds read low 0.987 | locus YDL074C, strain BRE1, active compounds read low 0.992 | locus YDL101C, strain DUN1, active compounds read low 1.01 | locus YDL185W, strain tfp1, active compounds read low 0.986 | locus YDL192W, strain arf1, active compounds read low 0.986 | locus YDR001C, strain nth1, active compounds read low 0.991 | locus YDR069C, strain doa4, active compounds read low 1.01 | locus YDR101C, strain arx1, active compounds read low 0.987 | locus YDR137W, strain rgp1, active compounds read low 0.931 | locus YDR150W, strain NUM1, active compounds read low 1.02 | locus YDR159W, strain sac3, active compounds read low 0.959 | locus YDR162C, strain NBP2, active compounds read low 1.02 | locus YDR195W, strain ref2 0.963 | locus YDR297W, strain sur2, active compounds read low 0.991 | locus YDR318W, strain mcm21, active compounds read low 0.987 | locus YDR334W, strain swr1, active compounds read low 0.988 | locus YDR335W, strain msn5, active compounds read low 0.982 | locus YDR388W, active compounds read low 0.989 | locus YDR392W, strain spt3, active compounds read low 0.894 | locus YDR502C, strain sam2, active compounds read low 0.992 | locus YEL003W, strain gim4, active compounds read low 0.982 | locus YEL037C, strain rad23, active compounds read low 0.976 | locus YEL061C, strain CIN8 (second series), active compounds read low 0.979 | locus YEL061C, strain CIN8, active compounds read low 0.999 | locus YER015W, strain faa2, active compounds read low 1 | locus YER016W, strain bim1, active compounds read low 0.979 | locus YER110C, active compounds read low 0.995 | locus YER111C, strain swi4, active compounds read low 0.99 | locus YER155C, strain BEM2 (second series), active compounds read low 0.993 | locus YER155C, strain BEM2, active compounds read low 0.986 | locus YER167W, strain BCK2, active compounds read low 0.997 | locus YFR010W, strain ubp6, active compounds read low 0.997 | locus YGL078C, strain dbp3, active compounds read low 0.991 | locus YGL086W, strain mad1, active compounds read low 1.02 | locus YGL167C, strain pmr1, active compounds read low 0.975 | locus YGL173C, strain kem1, active compounds read low 0.983 | locus YGL227W, strain vid30, active compounds read low 0.985 | locus YGL240W, strain doc1, active compounds read low 0.998 | locus YGL248W, strain PDE1, active compounds read low 1 | locus YGL253W, strain hxk2, active compounds read low 0.962 | locus YGR135W, strain pre9, active compounds read low 0.989 | locus YGR252W, strain gcn5, active compounds read low 0.971 | locus YHR013C, strain ard1, active compounds read low 0.957 | locus YHR027C, strain rpn1, active compounds read low 0.996 | locus YHR030C, strain SLT2, active compounds read low 1 and 0.954 | locus YHR079C, strain IRE1 (second series), active compounds read low 0.991 | locus YHR079C, strain IRE1, active compounds read low 0.964 | locus YHR094C, strain hxt1, active compounds read low 0.995 | locus YHR129C, strain ARP1, active compounds read low 0.999 | locus YHR142W, strain chs7, active compounds read low 1.02 | locus YHR200W, strain rpn10, active compounds read low 0.981 | locus YIL066C, strain RNR3, active compounds read low 1 | locus YIL073C, strain SPO22, active compounds read low 1 | locus YIL125W, strain kgd1, active compounds read low 1.02 | locus YIR030C, strain dcg1, active compounds read low 1 | locus YJL092W, strain hpr5, active compounds read low 0.998 | locus YJL095W, strain BCK1 (second series), active compounds read low 0.997 | locus YJL095W, strain BCK1, active compounds read low 1.01 and 0.976 | locus YJL115W, strain asf1, active compounds read low 0.993 | locus YJL129C, strain trk1, active compounds read low 1.01 | locus YJL134W, strain LCB3, active compounds read low 0.997 | locus YJL154C, strain vps35, active compounds read low 0.981 | locus YJL164C, strain tpk1, active compounds read low 1 | locus YJL166W, strain qcr8, active compounds read low 0.981 | locus YJL168C, strain set2, active compounds read low 0.997 | locus YJL187C, strain SWE1 (second series), active compounds read low 1 | locus YJL187C, strain SWE1, active compounds read low 0.993 | locus YJR043C, strain POL32, active compounds read low 1.04 | locus YJR066W, strain TOR1, active compounds read low 0.929 | locus YKL009W, strain mrt4, active compounds read low 1.02 | locus YKL068W, active compounds read low 0.994 | locus YKL085W, strain MDH1 (second series), active compounds read low 0.993 | locus YKL085W, strain MDH1, active compounds read low 0.993 | locus YKL160W, strain elf1, active compounds read low 1.04 | locus YKR001C, strain vps1, active compounds read low 1.02 | locus YKR026C, strain gcn3, active compounds read low 0.984 | locus YKR091W, strain srl3, active compounds read low 0.99 | locus YLL001W, strain dnm1, active compounds read low 1 | locus YLL026W, active compounds read low 1.01 | locus YLL041C, strain sdh2, active compounds read low 1 | locus YLR027C, strain aat2, active compounds read low 0.984 | locus YLR039C, strain RIC1, active compounds read low 0.964 | locus YLR058C, strain SHM2, active compounds read low 0.998 | locus YLR102C, strain apc9, active compounds read low 0.992 | locus YLR113W, strain HOG1, active compounds read low 0.951 | locus YLR221C, strain rsa3, active compounds read low 1 | locus YLR258W, strain gsy2, active compounds read low 0.991 | locus YLR262C, strain YPT6 (second series), active compounds read low 0.917 | locus YLR262C, strain YPT6, active compounds read low 1.01 | locus YLR268W, strain sec22, active compounds read low 0.987 | locus YLR320W, strain mms22, active compounds read low 0.998 | locus YLR330W, strain CHS5, active compounds read low 1 | locus YLR342W, strain FKS1 (second series), active compounds read low 1.05 | locus YLR342W, strain FKS1, active compounds read low 0.986 | locus YLR357W, strain rsc2, active compounds read low 1.03 | locus YLR370C, strain arc18, active compounds read low 0.988 | locus YLR371W, strain rom2, active compounds read low 0.999 | locus YLR384C, strain iki3, active compounds read low 0.982 | locus YLR418C, strain cdc73, active compounds read low 1.03 | locus YML016C, strain PPZ1, active compounds read low 0.991 | locus YML032C, strain rad52, active compounds read low 0.994 | locus YML120C, strain ndi1, active compounds read low 0.99 | locus YML124C, strain tub3, active compounds read low 0.992 | locus YMR058W, strain fet3, active compounds read low 0.984 | locus YMR078C, strain ctf18, active compounds read low 0.987 | locus YMR125W, strain sto1, active compounds read low 0.975 | locus YMR129W, active compounds read low 1 | locus YMR205C, strain PFK2, active compounds read low 0.981 | locus YMR223W, strain ubp8, active compounds read low 0.974 | locus YMR231W, strain pep5, active compounds read low 0.99 | locus YMR263W, strain SAP30, active compounds read low 1.02 | locus YMR307W, strain GAS1, active compounds read low 1.11 | locus YNL067W, strain RPL9B, active compounds read low 1.02 | locus YNL071W, strain lat1, active compounds read low 0.986 | locus YNL128W, strain TEP1, active compounds read low 1 | locus YNL183C, strain NPR1, active compounds read low 0.904 | locus YNL209W, strain ssb2, active compounds read low 0.993 | locus YNL233W, strain BNI4, active compounds read low 1.02 | locus YNL248C, strain rpa49, active compounds read low 0.987 | locus YNL250W, strain rad50, active compounds read low 0.991 | locus YNL271C, strain bni1, active compounds read low 0.99 | locus YNL298W, strain CLA4, active compounds read low 1 | locus YNL307C, strain MCK1, active compounds read low 1.01 | locus YNL322C, strain KRE1 (second series), active compounds read low 0.989 | locus YNL322C, strain KRE1, active compounds read low 0.995 | locus YNR049C, strain mso1, active compounds read low 0.979 | locus YNR052C, strain pop2, active compounds read low 0.983 | locus YOL012C, strain htz1 1.17 | locus YOL147C, strain pex11, active compounds read low 0.992 | locus YOR001W, strain rrp6, active compounds read low 1.01 | locus YOR061W, strain CKA2, active compounds read low 1 | locus YOR069W, strain VPS5, active compounds read low 0.992 | locus YOR070C, strain gyp1, active compounds read low 0.976 | locus YOR080W, strain dia2, active compounds read low 0.989 | locus YOR083W, strain WHI5, active compounds read low 1.05 | locus YOR106W, strain vam3, active compounds read low 0.999 | locus YOR136W, strain idh2, active compounds read low 0.995 | locus YOR144C, strain elg1, active compounds read low 0.987 | locus YOR184W, strain ser1, active compounds read low 1 | locus YOR231W, strain MKK1, active compounds read low 0.984 | locus YOR265W, strain rbl2, active compounds read low 0.989 | locus YOR270C, strain vph1, active compounds read low 0.909 | locus YOR290C, strain snf2, active compounds read low 0.921 | locus YOR316C, strain cot1, active compounds read low 0.989 | locus YPL051W, strain arl3, active compounds read low 1.01 | locus YPL078C, strain atp4, active compounds read low 1.01 | locus YPL106C, strain sse1, active compounds read low 0.996 | locus YPL240C, strain hsp82, active compounds read low 1.02 | locus YPL256C, strain CLN2, active compounds read low 0.962 | locus YPR119W, strain clb2, active compounds read low 0.99 | locus YPR141C, strain kar3, active compounds read low 0.994 | locus YPR163C, strain tif3, active compounds read low 0.997 | locus YPR167C, strain met16, active compounds read low 0.992 | strain wtn01, active compounds read low 0.996
